Screening data deposited in PubChem BioAssay by Broad Institute.
This is a sample that favours compounds with a hit; in the whole collection about 8.1% have one here.
PD-1 reverse act – reversal of PD-1 mediated T-cell inhibition. activation, % (no concentration beside the values). AID 2316. 29,000 tested, under 10 active. primary human CD4 T cells, PD-L1 beads, CellTiter-Glo 96 h; call rule not given here
Shh pathway inh – blocks Sonic Hedgehog signaling; inhibition, % (no concentration beside the values); 22,000 compounds, 2.1% hits; Shh-LIGHT2 Gli-luciferase reporter, 30 h;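 active means mean inhibition across valid replicates above about 65%, limit read from the data; inconclusive means mean under the limit, yet half or more replicates past it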;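 further: pathway switched on by Shh-conditioned medium diluted 1 in 25 in low serum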
MITF inhib – blocks MITF activity | TRPM1 promoter luciferase, luminescence, 24 h | inhibition, % (no concentration beside the values) | 37,000 compounds, 0.28% hits; in the data active means inhibition above about 85%; inconclusive means no clear call, values can overlap the other calls; inactive means below about 68%;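 further: human melanocyte line stably carrying TRPM1 promoter luciferase reporter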
NOMO-1 viab – STK33 inhibitor candidate reducing NOMO-1 cell viability; AID 2330; inhibition, % (no concentration beside the values); NOMO-1 AML viability, CellTiter-Glo luminescence, 72 h; 37,000 compounds, 7.5% hits; in the data active means inhibition above about 80%; inconclusive means no clear call, values can overlap the other calls
Of the large screens only hits and unclear results are named; the others gave an inactive call.

O=C(NCc1cc2ccccc2[nH]1)c1cc(-c2ccccn2)nc2ccc(Br)cc12	none (no result: PD-1 reverse act, Shh pathway inh)
C[C@@H]1CN([C@@H](C)CO)C(=O)c2cc(NS(=O)(=O)c3ccc(Cl)cc3)ccc2O[C@@H]1CN(C)Cc1ccc(C(=O)Nc2ccccc2N)cc1	NOMO-1 viab 110 (no result: Shh pathway inh)
O=C(c1cccs1)N1c2ccccc2Sc2ccccc21	none (no result: Shh pathway inh)
C/C1=C/CCC2=CC(OC2=O)C(C)(C)/C=C/C1=O (centres undefined)	NOMO-1 viab 119
CCOC(=O)Nc1cccc(NC(=O)CC2c3ccccc3Oc3ccccc32)c1	MITF inhib 89 (no result: Shh pathway inh)
C[C@H](CO)N1C[C@H](C)[C@H](CN(C)C(=O)NC2CCCCC2)Oc2ccc(NC(=O)Nc3ccc(C(F)(F)F)cc3)cc2CC1=O	none
Cc1cccc(C)c1NC(=O)CN(c1ccc(Br)cc1)S(C)(=O)=O	none (no result: Shh pathway inh)
C[C@H]1CN([C@@H](C)CO)C(=O)c2cccc(NC(=O)Nc3ccc(F)cc3)c2O[C@@H]1CN(C)Cc1ccc(C(=O)Nc2ccccc2N)cc1	NOMO-1 viab 140 (no result: Shh pathway inh)
O=C(O)CN(c1ccccc1)S(=O)(=O)c1ccc(Cl)cc1	none (no result: Shh pathway inh)
CCCC(O)c1c(O)cccc1C1(O)CC(=O)C/C1=C\C(O)CC(=O)O (centres undefined)	NOMO-1 viab 121.2
COC(=O)C1=CN(C23CC4CC(CC(C4)C2)C3)C=C(C(=O)OC)C1c1cccc(OC)c1	NOMO-1 viab 109
N#CCC(c1ccccc1)c1ccccc1	none (no result: Shh pathway inh)
CCN(CC(=O)O)S(=O)(=O)c1ccc(F)cc1	none (no result: Shh pathway inh)
CCN(CC(=O)Nc1ccc(Br)cc1F)S(=O)(=O)c1ccc2ccccc2c1	none (no result: PD-1 reverse act, Shh pathway inh)
C[C@@H]1CN([C@H](C)CO)C(=O)Cc2cc(NC(=O)Nc3cccc4ccccc34)ccc2O[C@@H]1CN(C)Cc1ccc2c(c1)OCO2	NOMO-1 viab 116
COc1ccc(S(=O)(=O)Nc2cccc3c2O[C@@H](CN(C)C(=O)NC2CCCCC2)[C@@H](C)CN([C@H](C)CO)C3=O)cc1	Shh pathway inh 66, NOMO-1 viab 114
CCCc1cc(=O)[nH]c(SCC(=O)Nc2ccc(Cl)c(Cl)c2)n1	none (no result: Shh pathway inh)
COc1ccc(NC(=O)CSc2nc3c(cc2C#N)C(=O)CCC3)cc1	none (no result: Shh pathway inh)
C[C@@H]1CCCCO[C@@H](CN(C)S(=O)(=O)c2ccc(Cl)cc2)[C@@H](C)CN([C@H](C)CO)C(=O)c2cc(NS(=O)(=O)c3ccc(Cl)cc3)ccc2O1	Shh pathway inh 71.0, NOMO-1 viab 90.7 (no result: PD-1 reverse act)
Cc1cccc(NC(=O)/C=C/c2ccccc2)c1	none
Cc1c(C(=O)Nc2cnccn2)oc2ccccc12	NOMO-1 viab 112.3 (no result: Shh pathway inh)
Cc1ccc(Cl)cc1N(CC(=O)Nc1c(F)cccc1F)S(C)(=O)=O	none (no result: Shh pathway inh)
C[C@@H]1CN([C@H](C)CO)C(=O)Cc2cc(NC(=O)CCCCCC(=O)Nc3ccccc3N)ccc2O[C@@H]1CN(C)Cc1ccc(Cl)c(Cl)c1	NOMO-1 viab 137 (no result: Shh pathway inh)
COc1ccc(C=Nc2ccc(Br)cc2)cc1	Shh pathway inh 69
O=c1c(Cl)c(NCCc2ccccc2)cnn1-c1ccccc1	none
C[C@H]1CN([C@@H](C)CO)C(=O)c2cc(NS(=O)(=O)c3ccccc3)ccc2O[C@@H]1CN(C)Cc1ccc(C(F)(F)F)cc1	none
CC(=O)O[C@@H]1CC2C(C)(C)C=CC(=O)[C@]2(C)C2CC[C@@]3(C)[C@H](c4ccoc4)OC(=O)C4OC43[C@@]21C (some centres undefined)	none
C[C@@H]1CN([C@H](C)CO)C(=O)Cc2cc(NC(=O)Nc3ccc(C(F)(F)F)cc3)ccc2O[C@@H]1CN(C)Cc1ccc(C(F)(F)F)cc1	NOMO-1 viab 120
C[C@H](CO)N1C[C@H](C)[C@H](CN(C)S(=O)(=O)c2ccc(F)cc2)Oc2c(NC(=O)c3nc4ccccc4s3)cccc2C1=O	NOMO-1 viab 108
CCc1nc2c(cnn2-c2ccccc2)c(=O)n1CCc1ccccc1	NOMO-1 viab 113
O=C(CCCN1C(=O)c2ccccc2C1=O)Nc1ccccc1Cl	none (no result: PD-1 reverse act, Shh pathway inh)
CS(=O)(=O)N(CC(=O)Nc1ccc(C(F)(F)F)cc1)c1cccc([N+](=O)[O-])c1	NOMO-1 viab 121 (no result: Shh pathway inh)
C[C@@H]1CN([C@@H](C)CO)C(=O)Cc2cc(NC(=O)Nc3cccc4ccccc34)ccc2O[C@@H]1CN(C)Cc1ccncc1	NOMO-1 viab 82.0
